MEKK2mut PB1 HTS: signal of MEK5 binding to mutant human MEKK2 PB1 domain; percent response, % at 10 µM; bead flow cytometry, Alexa488-MEK5 binding to MEKK2 mutant; actives 0.35% (n = 290,000); in the data active = percent response above about 24%, passing the limit was not always enough
MEKK2wt PB1 HTS: raises or lowers MEK5 binding to wildtype human MEKK2 PB1 domain. AID 1531. Q9Y2U5. actives 1.1% (n = 290,000). binding response (% of control), % at 10 µM. bead flow cytometry, Alexa488-MEK5 binding to MEKK2 WT; actives lie on both sides; in the data active = binding response below about 67% or above about 130%
UBC13 polyUb: inhibitors of human UBC13 polyubiquitin chain formation. P61088. TR-FRET. inhibition, % at 20 µM. actives 0.47% (n = 330,000). AID 485273; in the data active = inhibition above about 45%, passing the limit was not always enough
Target sequence (P61088 whole entry, looked up): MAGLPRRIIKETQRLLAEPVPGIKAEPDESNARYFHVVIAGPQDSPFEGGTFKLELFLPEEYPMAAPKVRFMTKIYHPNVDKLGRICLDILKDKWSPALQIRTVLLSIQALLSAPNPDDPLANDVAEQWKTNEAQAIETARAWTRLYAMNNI
MEKK3 PB1 HTS: modulators (inhibitors or enhancers) of MEK5 binding to human MEKK3 PB1 domain; AID 1529; binding response (% of control), % at 10 µM; actives 1.4% (n = 290,000); Q99759; bead-based flow cytometry, Alexa488-MEK5 binding to MEKK3; actives lie on both sides; 0 = blocked by unlabeled MEK5, 100 = vehicle;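 active = binding response more than 3 SD above or below the average of its plate-row segment, actives on both sides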;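 note: Alexa488 bead fluorescence after subtracting the streptavidin-only scavenger bead signal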
Target sequence (Q99759 whole entry, looked up, the tested form may be a part): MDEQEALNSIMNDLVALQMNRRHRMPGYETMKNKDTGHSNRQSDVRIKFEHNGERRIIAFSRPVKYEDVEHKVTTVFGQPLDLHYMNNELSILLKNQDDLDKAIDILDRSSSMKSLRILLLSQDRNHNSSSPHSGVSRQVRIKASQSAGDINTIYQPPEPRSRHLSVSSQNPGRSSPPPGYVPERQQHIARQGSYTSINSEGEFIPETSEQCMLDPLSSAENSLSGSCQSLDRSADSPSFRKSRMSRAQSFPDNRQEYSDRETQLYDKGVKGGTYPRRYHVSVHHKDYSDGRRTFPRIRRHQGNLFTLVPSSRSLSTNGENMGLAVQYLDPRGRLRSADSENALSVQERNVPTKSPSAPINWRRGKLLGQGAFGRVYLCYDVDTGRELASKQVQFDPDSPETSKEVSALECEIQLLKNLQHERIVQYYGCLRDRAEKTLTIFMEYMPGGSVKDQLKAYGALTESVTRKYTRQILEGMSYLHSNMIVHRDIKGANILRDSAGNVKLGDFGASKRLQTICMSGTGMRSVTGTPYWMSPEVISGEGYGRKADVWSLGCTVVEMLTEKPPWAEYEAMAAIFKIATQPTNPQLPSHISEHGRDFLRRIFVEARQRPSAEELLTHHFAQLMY
MEKK2wt confirm: raises or lowers MEK5 binding to wildtype human MEKK2, retest; shares compounds with MEKK3 PB1 HTS; bead flow cytometry, Alexa488-MEK5 binding to MEKK2 WT; actives lie on both sides; binding response (% of control), % at 10 µM; actives 2.4% (n = 5,900); in the data active = binding response below about 16% or above about 210%; inactive = in between
MEKK2mut-MEK5: signal of MEK5 binding to mutant human MEKK2, retest; shares compounds with MEKK3 PB1 HTS; bead flow cytometry, Alexa488-MEK5 binding to MEKK2 mutant; percent response, % at 10 µM; actives 2% (n = 5,900); in the data active = percent response mostly above about 71%, no sharp cut-off; inactive = mostly below about 38%;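 note: higher means compound restores mutant binding toward wildtype level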
MEKK3-MEK5 inh: confirmation of inhibitors of MEK5 binding to human MEKK3; shares compounds with MEKK3 PB1 HTS; bead flow cytometry, Alexa488-MEK5 binding to MEKK3; hits give low values; binding response (% of control), % at 10 µM; actives 1.8% (n = 5,900); AID 1894;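 active = binding response below 72% of control, or above a set upper limit, though filed actives all read lower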;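 note: 100% = DMSO only wells and 0% = binding blocked by excess unlabeled MEK5; lower values mean stronger disruption of MEK5 binding to MEKK3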
Numbers without * were called inactive; [ ] = remark or other dose. Most compounds without a hit are left out; they make up all but 2.3% or so of the library.

Results for COc1ccc(CNCCNC(=O)c2ccco2)c(OC)c1OC ?
MEKK2mut PB1 HTS: 6.0; MEKK2wt PB1 HTS: 114.0; UBC13 polyUb: 0.5; MEKK3 PB1 HTS: 127.0*; MEKK2wt confirm: 103.0; MEKK2mut-MEK5: 3.0; MEKK3-MEK5 inh: 102.0

How did Cc1ccc2oc(=O)n(CCCOc3ccccc3)c2c1 do in these assays?
MEKK2mut PB1 HTS: 4.0; MEKK2wt PB1 HTS: 121.0; UBC13 polyUb: 2.3; MEKK3 PB1 HTS: 125.0*; MEKK2wt confirm: 102.0; MEKK2mut-MEK5: 9.0; MEKK3-MEK5 inh: 102.0

What do the screens show for `Cc1ccc(S(=O)(=O)NCCCN2CCCC2)cc1`?
MEKK2mut PB1 HTS: 6.0; MEKK2wt PB1 HTS: 105.0; UBC13 polyUb: 4.0; MEKK3 PB1 HTS: 108.0

How did Cc1ccc(C(=O)COC(=O)c2ccncc2)cc1[N+](=O)[O-] do in these assays?
MEKK2mut PB1 HTS: -2.0; MEKK2wt PB1 HTS: 81.0; UBC13 polyUb: -0.6; MEKK3 PB1 HTS: 52.0*[inhibitor]; MEKK2wt confirm: 97.0; MEKK2mut-MEK5: -5.0; MEKK3-MEK5 inh: 102.0

Results for CCOC(=O)C1C(=O)OC(C)(C)C1C(C)C(=O)c1ccc(C)cc1C (configuration not stated) ?
MEKK2mut PB1 HTS: -26.0; MEKK2wt PB1 HTS: -2.0*[inhibitor]; UBC13 polyUb: 6.8; MEKK3 PB1 HTS: 1.0*[inhibitor]; MEKK2wt confirm: 96.0; MEKK2mut-MEK5: 15.0; MEKK3-MEK5 inh: 102.0

Results for CC(C)(C)OC(=O)NCCCCCNC(=O)c1[nH]cnc1C(=O)NC1CCN(C(=O)OC(C)(C)C)CC1 ?
UBC13 polyUb: 6.7

What do the screens show for `COC(=O)CSc1ncnc2scc(-c3ccccc3)c12`?
MEKK2mut PB1 HTS: -1.0; MEKK2wt PB1 HTS: 103.0; UBC13 polyUb: 9.0; MEKK3 PB1 HTS: 106.0

What do the screens show for `Cc1ccc(OCC(=O)NCCCNC(=O)c2ccc(C)nc2)cc1`?
MEKK2mut PB1 HTS: -7.0; MEKK2wt PB1 HTS: 99.0; UBC13 polyUb: -9.8; MEKK3 PB1 HTS: 98.0

Results for Cc1cccc(N2C(S)=C(C#N)C(=O)NC2c2ccco2)c1 (configuration not stated) ?
MEKK2mut PB1 HTS: -12.0; MEKK2wt PB1 HTS: 81.0; UBC13 polyUb: 2.8; MEKK3 PB1 HTS: 101.0

What do the screens show for `CCOc1cc(CNCCSc2nnnn2C)cc(Br)c1OCc1ccccc1F`?
MEKK2mut PB1 HTS: 11.0; MEKK2wt PB1 HTS: 136.0*; UBC13 polyUb: 12.2; MEKK3 PB1 HTS: 106.0; MEKK2wt confirm: 135.0; MEKK2mut-MEK5: 17.0; MEKK3-MEK5 inh: 108.0

How did CCOc1cc2[nH]c(=S)n(Cc3ccc(C(=O)O)cc3)c(=O)c2cc1OCC do in these assays?
MEKK2mut PB1 HTS: -5.0; MEKK2wt PB1 HTS: 101.0; UBC13 polyUb: 16.8; MEKK3 PB1 HTS: 102.0

What do the screens show for `O=C(COc1coc(CN2CCN(c3ccccc3F)CC2)cc1=O)NCC1CCCO1` (configuration not stated)?
UBC13 polyUb: 2.3

Results for Nc1ccc2nc(CCCCCCCCc3nc4ccc(N)cc4[nH]3)[nH]c2c1 ?
MEKK2mut PB1 HTS: 9.0; MEKK2wt PB1 HTS: 140.0*; UBC13 polyUb: -5.8; MEKK3 PB1 HTS: 107.0; MEKK2wt confirm: 147.0; MEKK2mut-MEK5: 36.0; MEKK3-MEK5 inh: 102.0

How did Cc1cc(C#Cc2c(-c3ccccc3)n(C)c3ccccc23)ccc1F do in these assays?
MEKK2mut PB1 HTS: -4.0; MEKK2wt PB1 HTS: 95.0; UBC13 polyUb: -8.9; MEKK3 PB1 HTS: 103.0

Results for CCOC(=O)Cc1csc(NC(=O)c2ccc3ncsc3c2)n1 ?
MEKK2mut PB1 HTS: 8.0; MEKK2wt PB1 HTS: 110.0; UBC13 polyUb: 11.6; MEKK3 PB1 HTS: 104.0

How did Nc1nnc(/C=C/c2ccccc2Cl)s1 do in these assays?
MEKK2mut PB1 HTS: -4.0; MEKK2wt PB1 HTS: 100.0; UBC13 polyUb: -3.3; MEKK3 PB1 HTS: 98.0

Results for CCn1c(SCC(=O)Nc2c(C#N)cnn2-c2ccccc2)nnc1-c1cccs1 ?
MEKK2mut PB1 HTS: 3.0; MEKK2wt PB1 HTS: 100.0; UBC13 polyUb: 7.0; MEKK3 PB1 HTS: 101.0

Results for CC1CCCN(C(=O)CSc2nnc(-c3cccnc3)n2C2CCCCC2)C1 (configuration not stated) ?
MEKK2mut PB1 HTS: 2.0; MEKK2wt PB1 HTS: 96.0; UBC13 polyUb: 10.2; MEKK3 PB1 HTS: 100.0

How did COc1ccc(N2CCC(CNC(=O)Nc3cccc(OC)c3)C2)cc1 (configuration not stated) do in these assays?
MEKK2mut PB1 HTS: 2.0; MEKK2wt PB1 HTS: 100.0; UBC13 polyUb: -2.0; MEKK3 PB1 HTS: 99.0

What do the screens show for `O=C(Nc1cccc(F)c1)NC1(C(=O)N2CCOCC2)CCCCC1`?
MEKK2mut PB1 HTS: 0.0; MEKK2wt PB1 HTS: 108.0; UBC13 polyUb: 12.6; MEKK3 PB1 HTS: 104.0

What do the screens show for `Brc1ccc(CNCCCSc2ncccn2)cc1`?
MEKK2mut PB1 HTS: 5.0; MEKK2wt PB1 HTS: 107.0; UBC13 polyUb: 1.5; MEKK3 PB1 HTS: 93.0

Results for CCNc1ccc(C(=O)OCC)cc1NC(=O)c1cccc(N(C)C)c1 ?
MEKK2mut PB1 HTS: -2.0; MEKK2wt PB1 HTS: 95.0; UBC13 polyUb: -6.2; MEKK3 PB1 HTS: 97.0

How did CCN(CC)c1ccc(C=Nc2ccc(N(C)C)cc2)c(O)c1 do in these assays?
MEKK2mut PB1 HTS: 79.0*; MEKK2wt PB1 HTS: -21.0*; UBC13 polyUb: -75.0; MEKK3 PB1 HTS: 94.0; MEKK2wt confirm: 100.0; MEKK2mut-MEK5: -7.0; MEKK3-MEK5 inh: 101.0

Results for COCCNC(=O)CN(c1cc(Cl)ccc1OC)S(=O)(=O)c1ccc(C)c([N+](=O)[O-])c1 ?
MEKK2mut PB1 HTS: 0.0; MEKK2wt PB1 HTS: 104.0; UBC13 polyUb: 8.1; MEKK3 PB1 HTS: 128.0*; MEKK2wt confirm: 12.0*[inhibitor]; MEKK2mut-MEK5: -29.0; MEKK3-MEK5 inh: 71.0*

How did CCNC(=S)NC1CC2CCCC(C1)N2Cc1ccco1 (configuration not stated) do in these assays?
MEKK2mut PB1 HTS: -6.0; MEKK2wt PB1 HTS: 91.0; UBC13 polyUb: 1.3; MEKK3 PB1 HTS: 81.0*[inhibitor]; MEKK2wt confirm: 117.0; MEKK2mut-MEK5: 11.0; MEKK3-MEK5 inh: 106.0

What do the screens show for `COc1ccccc1N1CCN(C(=O)CSc2ncnc3scc(-c4ccccc4)c23)CC1`?
MEKK2mut PB1 HTS: 0.0; MEKK2wt PB1 HTS: 104.0; UBC13 polyUb: 6.5; MEKK3 PB1 HTS: 148.0*; MEKK2wt confirm: 103.0; MEKK2mut-MEK5: 5.0; MEKK3-MEK5 inh: 105.0

How did Cc1cc(C(=O)Nc2ncn[nH]2)ccc1[N+](=O)[O-] do in these assays?
MEKK2mut PB1 HTS: -1.0; MEKK2wt PB1 HTS: 91.0; UBC13 polyUb: -9.2; MEKK3 PB1 HTS: 73.0*[inhibitor]; MEKK2wt confirm: 109.0; MEKK2mut-MEK5: 7.0; MEKK3-MEK5 inh: 105.0

What do the screens show for `Cc1ccc(S(=O)(=O)NCCc2cccs2)cc1`?
MEKK2mut PB1 HTS: 21.0; MEKK2wt PB1 HTS: 121.0; UBC13 polyUb: 1.0; MEKK3 PB1 HTS: 128.0*; MEKK2wt confirm: 108.0; MEKK2mut-MEK5: 1.0; MEKK3-MEK5 inh: 106.0
